# PAX8 inh HTS: inhibitors of PAX8 transcriptional activity in RMG-I cells | RMG-I TPO-luciferase reporter, SteadyGlo, 24 h | inhibition, % at 12.6 µM | 360,000 compounds, 1.2% hits;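 active = mean replicate inhibition at least 60% with every replicate also reaching 60%; inconclusive = only one of the two criteria is met; inactive = mean below 60% and not all replicates reaching 60%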;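 note: luciferase light reporting Pax8 driven TPO promoter activity; plate controls were median of neutral control wells for no effect and mitoxantrone controls for full effect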
# EBV LMP1 NFkB: inhibitors of Epstein-Barr LMP1-induced NF-kappaB reporter | LMP1-induced NF-kappaB luciferase reporter cells, luminescence | inhibition, % at 12.5 µM | AID 504558 | 350,000 compounds, 0.69% hits; in the data active = inhibition above about 41%; inconclusive = no clear call, values can overlap the other calls;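 note: 0% = neutral control wells and 100% = reference inhibitor control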
# TROY signal inh: blocks TROY-dependent signaling in reporter cells | Q293 LMP1-TROYcd NF-kB luciferase reporter, 4 h | inhibition, % at 10 µM | 360,000 compounds, 0.98% hits | AID 1347056;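 active = compounds whose plate-normalised and pattern-corrected inhibition of the luciferase reporter signal at the single screening dose is 50% or more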
# TWEAK Fn14 block: blocks TWEAK-Fn14 interaction in a reporter cell assay; TWEAK-stimulated Fn14 reporter cells, luciferase luminescence, 8 h; inhibition, % at 10 µM; 360,000 compounds, 2% hits; AID 1159606; in the data active = inhibition above about 50%
# LGR2 antag: Drosophila LGR2 receptor signaling inhibition. inhibition, % at 9.99 µM. HEK293 LGR2, CRE-luciferase, bursicon-stimulated, 4 h. AID 720647. 380,000 compounds, 0.35% hits;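 active = drop in luminescence signal, shown as inhibition above about 50% in the replicate tests, limit read from the data, passing the limit was not always enough; inconclusive = probably only some replicates passing the limit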;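 note: agonist challenge used bursicon conditioned medium at about half maximal strength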
# EWS-Fli block: blocks EWS/Fli oncoprotein-driven transcription | A673 NR0B1-luciferase reporter, viability-normalised | 350,000 compounds, 0.67% hits | inhibition, % at 12.6 µM;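 active = mean inhibition of at least 50% after viability correction, with every replicate also passing that limit; inconclusive = mean reaches 50% but only one of two replicates passes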;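 note: firefly luciferase signal divided by Alamar Blue viability fluorescence both relative to DMSO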
# * hit, by the source's call; ? = inconclusive; · = no result shown. Rows were chosen to be rich in hits. Some 3.1% of all compounds tested hit in one or more screens of this group.
SMILES,PAX8 inh HTS,EBV LMP1 NFkB,TROY signal inh,TWEAK Fn14 block,LGR2 antag,EWS-Fli block
CC(C)(C)NC(=S)Nc1ccc(Br)cc1,-41,-4,-8,7,·,·
Cc1ccc(Nc2nc3nonc3[nH]c2=O)cc1C,·,-14,-26,21,·,·
CN(C)c1ccc(/C=C2\CCC/C(=C\c3ccccc3)C2=O)cc1,-10,-21,-48,-18,-39,-9
C=C(C)CN(CC)c1nc(N)c2c(N)nc3c(c2c1C#N)CC(=O)N3C12CC3CC(CC(C3)C1)C2,32,5,22,9,·,·
CCCCC(=O)NC(c1ccc([N+](=O)[O-])cc1)c1c(O)ccc2ccccc12 (stereo not drawn),22,1,43,34,49,6
COc1cc(/C=C(/C#N)c2nc3ccccc3[nH]2)ccc1OCc1ccc(C(=O)O)o1,·,9,-7,6,3,4
C=C1C(=O)[C@]23C[C@H]1CCC2[C@]1(C)C(=O)CC[C@@](C)(C(=O)O)C1C[C@@H]3O (stereo partly drawn),65*,·,20,72*,12,9
C[C@@H]1CCCCO[C@@H](CN(C)Cc2ccc(C(F)(F)F)cc2)[C@H](C)CN([C@@H](C)CO)C(=O)c2cc(NS(=O)(=O)c3ccccc3)ccc2O1,111*,·,·,·,20,66*
CN(C)CC(=O)Nc1ccc2c(c1)[C@@H]1C[C@@H](CC(=O)N3CCOCC3)O[C@H](CO)[C@@H]1O2,2,·,·,·,5,-9
C=C(C)CN(CC)C(=O)Cn1cnc2c(oc3ccccc32)c1=O,15,-5,54*,-11,31,-14
C=CCOc1ccc(C(=O)/C=C2/C(=O)Nc3ccccc32)cc1,37,1,-23,-2,0,5
N=c1n(CC(=O)c2ccc(Br)s2)c2ccccc2n1Cc1ccccc1,47,-8,16,-9,32,60*
Fc1ccccc1N=C1NN=C(c2ccccc2)CS1,60,-49,41,67*,-1,15
CC(=O)Nc1ccc(NC(=O)COc2ccc3c(c2)CCC3)cc1,-17,-8,-12,-2,-31,-1
Cc1cc(OCC(=O)N(C)C2CCCCC2)ccc1Cl,-184,-26,66*,39,-11,-12
CC(=O)Nc1cccc(NC(=O)C(=O)Nc2ccc3c(c2)N(C(=O)C2CC2)CCC3)c1,-49,-8,-8,16,-6,-15
Cc1cc(/C=C(\C#N)C(=O)N2CCOCC2)c(C)n1C1CCCC1,-75,20,74*,74*,52*,8
CN1C(=O)c2cc(NS(=O)(=O)c3ccc(Cl)cc3)ccc2OC[C@H]2O[C@@H](CC(=O)N3CCc4ccccc4C3)CC[C@H]21,37,·,·,·,10,8
O=C(c1ccccc1F)N1CC(=O)N2[C@@H](CO)[C@@H](c3ccc(C#Cc4ccc(F)cc4)cc3)[C@@H]2C1,108*,·,·,·,6,-4
CC(=O)NC(c1ccc(C(C)C)cc1)c1ccc2cccnc2c1O (stereo not drawn),95*,57*,14,14,22,43
CCN(CC)c1ccc(N=Cc2ccc(N(CC)CC)cc2O)cc1,·,-2,11,19,·,·
CN(C)CC#Cc1ccc([C@H]2[C@@H](CO)N3C(=O)CN(C(=O)c4cccnc4)C[C@H]23)cc1,-22,·,·,·,5,-6
COc1ccc(/C=C/c2cccc[n+]2C)c(O)c1,19,0,-16,-3,-5,-11
CC(=O)Nc1ccc(NC(=O)C2CCC(N3C(=O)C4C5C=CC(C6CC56)C4C3=O)CC2)cc1 (stereo not drawn),6,4,-7,-29,4,·
CC[C@H](C)[C@@H](C(=O)NCCCCCCCCCCC(=O)N1CCN(C(=O)OC(C)(C)C)CC1)n1cc(CCCCCNC(=O)OC(C)(C)C)nn1,63*,19,45,96*,27,23
SMILES,PAX8 inh HTS,EBV LMP1 NFkB,TROY signal inh,TWEAK Fn14 block,LGR2 antag,EWS-Fli block
Cc1ccc(S(=O)(=O)Nc2ccccc2C(N)=O)cc1,6,-5,-3,-9,·,·
CN(C)S(=O)(=O)c1ccc(Cl)c(C(=O)NCCNC(=O)c2cc(S(=O)(=O)N(C)C)ccc2Cl)c1,-1,71*,-12,-9,16,9
O=C(NNc1ccccc1[N+](=O)[O-])Nc1ccc(Cl)c(Cl)c1,-2,32,55*,39,·,-1
C=CC[C@@H](CC(=O)N(CCO)Cc1ccccc1)C(=O)N[C@H](COC(=O)[C@@H](CC=C)Cc1ccc(F)cc1)Cc1c[nH]c2ccccc12,37,-4,36,51*,3,3
CCCCOC(=O)Cn1c(=O)n(CC(=O)OCCCC)c2ccccc21,·,2,3,-12,15,·
C[C@H](CO)N1C[C@H](C)[C@@H](CN(C)C(=O)Nc2ccc(F)cc2)Oc2c(NC(=O)C3CCOCC3)cccc2C1=O,-2,·,·,·,-15,4
O=C(CC1CC1)N1CC2(C1)[C@H](c1ccccc1)[C@@H](CO)N2CC1CCOCC1,-7,·,·,·,-12,2
O=S(=O)(c1ccccc1)N1CCCCN2[C@H](C1)[C@@H](c1ccc(-c3cncnc3)cc1)[C@@H]2CO,-5,·,·,·,-11,0
Cc1ccc2nc(NC(=O)CCCC(=O)O)sc2c1,2,37,66*,86*,?,81*
Nc1ncnc(Sc2ccccc2)c1[N+](=O)[O-],-27,24,22,57*,·,-9
COc1ccc(C#Cc2cnc3c(c2)C(=O)N([C@H](C)CO)C[C@H](C)[C@@H](CN(C)C(=O)c2ccccc2F)O3)cc1,·,·,·,·,-16,10
COc1ccc(NS(=O)(=O)c2ccc3oc(SCc4ccc(F)cc4)nc3c2)cc1,3,7,51*,48,16,12
O=c1[nH]nc(Sc2ncnc3sccc23)n1CCc1ccccc1,83*,20,22,57*,·,·
N#Cc1c(N2CCCC(O)C2)nc(N)c2c(N)nc3c(c12)CC(=O)N3C12CC3CC(CC(C3)C1)C2 (stereo not drawn),32,-16,11,76*,·,·
C[C@@H]1CCCCO[C@H](CN(C)CC2CCCCC2)[C@H](C)CN([C@H](C)CO)C(=O)c2cc(NS(=O)(=O)c3ccc(Cl)cc3)ccc2O1,95*,·,·,·,26,63*
CCOc1ccc(CN2CCN(Cc3ccsc3)C(CCO)C2)cc1CO (stereo not drawn),17,0,4,89*,13,0
O=C(Nc1nc(-c2cc(Cl)sc2Cl)cs1)c1ccc(Br)s1,-2,44*,5,47,·,·
Cc1nc([N+](=O)[O-])c(Br)n1Cc1ccccc1,-3,-2,9,6,6,14
COc1ccc(N2N=NN(C(C)C)C2=C(Cl)c2nnnn2-c2ccc(OC)cc2)cc1,·,85*,-33,0,-23,-18
[O-]/C(=C(\C(=S)Nc1cccc2ccccc12)[n+]1ccccc1)c1cccs1,24,-14,27,6,-9,-9

# Compound activity (PubChem)
